Reference: PubChem BioAssay AID1159580 (chemical genetic matrix, 2015)
About 2,000 (36%) of roughly 5,500 compounds were called active. Inconclusive results (about 18%) are left out. Rule as the data show it: active = normalized growth mostly below about 0.91 (no sharp cut-off); inconclusive = no clear call, values can overlap the other calls; inactive = mostly above about 0.92. Some of the results follow.

Test: chemical genetic growth profiling, strain panel (AID 1159580);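 also: tested at 20 µM; growth read once vehicle control cultures reached saturation at 30 °C; 1 = growth at the plate median or of vehicle wells; lower values mean less growth of the strain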
Conditions: S. cerevisiae deletion strains, growth OD

Measured: normalized growth

O=C(OC1Cc2c(O)cc(O)cc2OC1c1cc(=O)c(O)c2c(O)c(O)cc(C3Oc4cc(O)cc(O)c4CC3O)c2c1)c1cc(O)c(O)c(O)c1 (stereo not drawn)
inactive: locus YAL030W, strain snc1, stronger effect = lower value 0.971 | locus YBL061C, strain skt5, stronger effect = lower value 0.932 | locus YBR021W, strain FUR4, stronger effect = lower value 1.05 | locus YBR171W, strain sec66, stronger effect = lower value 0.972 | locus YBR279W, strain paf1, stronger effect = lower value 0.942 | locus YCL011C, strain gbp2, stronger effect = lower value 0.948 | locus YCL016C, strain dcc1, stronger effect = lower value 0.976 | locus YCL061C, strain MRC1, stronger effect = lower value 0.942 | locus YCL069W, strain vba3, stronger effect = lower value 0.986 | locus YCR088W, strain abp1, stronger effect = lower value 1 | locus YDL005C, strain med2, stronger effect = lower value 0.996 | locus YDL040C, strain nat1, stronger effect = lower value 1 | locus YDL185W, strain tfp1, stronger effect = lower value 0.92 | locus YDR001C, strain nth1, stronger effect = lower value 0.992 | locus YDR159W, strain sac3, stronger effect = lower value 1.06 | locus YDR195W, strain ref2 1.03 | locus YDR297W, strain sur2, stronger effect = lower value 0.966 | locus YDR335W, strain msn5, stronger effect = lower value 0.938 | locus YDR392W, strain spt3, stronger effect = lower value 0.939 | locus YEL003W, strain gim4, stronger effect = lower value 0.946 | locus YEL037C, strain rad23, stronger effect = lower value 0.946 | locus YEL061C, strain CIN8 (second series), stronger effect = lower value 0.992 | locus YER015W, strain faa2, stronger effect = lower value 0.93 | locus YER016W, strain bim1, stronger effect = lower value 0.968 | locus YER110C, stronger effect = lower value 1.01 | locus YER155C, strain BEM2 (second series), stronger effect = lower value 0.927 | locus YER155C, strain BEM2, stronger effect = lower value 0.982 | locus YGL078C, strain dbp3, stronger effect = lower value 1 | locus YGL167C, strain pmr1, stronger effect = lower value 0.969 | locus YGL227W, strain vid30, stronger effect = lower value 1 | locus YGL240W, strain doc1, stronger effect = lower value 1 | locus YHR094C, strain hxt1, stronger effect = lower value 0.982 | locus YIL125W, strain kgd1, stronger effect = lower value 0.995 | locus YIR030C, strain dcg1, stronger effect = lower value 0.956 | locus YJL092W, strain hpr5, stronger effect = lower value 0.992 | locus YJL095W, strain BCK1 (second series), stronger effect = lower value 0.96 | locus YJL115W, strain asf1, stronger effect = lower value 0.986 | locus YJL129C, strain trk1, stronger effect = lower value 1.04 | locus YJL154C, strain vps35, stronger effect = lower value 1 | locus YJL168C, strain set2, stronger effect = lower value 0.954 | locus YJL187C, strain SWE1, stronger effect = lower value 0.95 | locus YKL009W, strain mrt4, stronger effect = lower value 1.02 | locus YKL068W, stronger effect = lower value 0.996 | locus YKL085W, strain MDH1 (second series), stronger effect = lower value 0.994 | locus YKL085W, strain MDH1, stronger effect = lower value 0.994 | locus YKL160W, strain elf1, stronger effect = lower value 0.969 | locus YKR026C, strain gcn3, stronger effect = lower value 0.967 | locus YKR091W, strain srl3, stronger effect = lower value 1 | locus YLL001W, strain dnm1, stronger effect = lower value 0.967 | locus YLL026W, stronger effect = lower value 0.978 | locus YLL041C, strain sdh2, stronger effect = lower value 0.989 | locus YLR027C, strain aat2, stronger effect = lower value 0.955 | locus YLR102C, strain apc9, stronger effect = lower value 0.973 | locus YLR221C, strain rsa3, stronger effect = lower value 0.925 | locus YLR258W, strain gsy2, stronger effect = lower value 0.946 | locus YLR320W, strain mms22, stronger effect = lower value 0.927 | locus YLR342W, strain FKS1, stronger effect = lower value 0.929 | locus YLR370C, strain arc18, stronger effect = lower value 0.916 | locus YLR384C, strain iki3, stronger effect = lower value 0.971 | locus YML120C, strain ndi1, stronger effect = lower value 0.952 | locus YML124C, strain tub3, stronger effect = lower value 0.958 | locus YMR078C, strain ctf18, stronger effect = lower value 0.973 | locus YMR125W, strain sto1, stronger effect = lower value 1.03 | locus YMR129W, stronger effect = lower value 1 | locus YMR205C, strain PFK2, stronger effect = lower value 0.901 | locus YNL071W, strain lat1, stronger effect = lower value 1 | locus YNL248C, strain rpa49, stronger effect = lower value 0.986 | locus YNL250W, strain rad50, stronger effect = lower value 0.99 | locus YNL271C, strain bni1, stronger effect = lower value 0.963 | locus YNL298W, strain CLA4, stronger effect = lower value 1 | locus YNL307C, strain MCK1, stronger effect = lower value 0.93 | locus YNL322C, strain KRE1 (second series), stronger effect = lower value 1.02 | locus YNR049C, strain mso1, stronger effect = lower value 0.997 | locus YOL012C, strain htz1 0.293 | locus YOR001W, strain rrp6, stronger effect = lower value 0.962 | locus YOR070C, strain gyp1, stronger effect = lower value 0.938 | locus YOR080W, strain dia2, stronger effect = lower value 0.966 | locus YOR083W, strain WHI5, stronger effect = lower value 0.937 | locus YOR265W, strain rbl2, stronger effect = lower value 0.969 | locus YOR316C, strain cot1, stronger effect = lower value 0.958 | locus YPL078C, strain atp4, stronger effect = lower value 0.957 | locus YPL106C, strain sse1, stronger effect = lower value 0.872 | locus YPL240C, strain hsp82, stronger effect = lower value 0.97 | locus YPR119W, strain clb2, stronger effect = lower value 0.988 | locus YPR141C, strain kar3, stronger effect = lower value 0.993 | locus YPR163C, strain tif3, stronger effect = lower value 0.969
active: locus YAL013W, strain DEP1, stronger effect = lower value 0.132 | locus YAL021C, strain ccr4, stronger effect = lower value 0.794 | locus YAL026C, strain drs2, stronger effect = lower value 0.856 | locus YBR009C, strain hhf1, stronger effect = lower value 0.901 | locus YBR023C, strain chs3, stronger effect = lower value 0.87 | locus YBR229C, strain ROT2, stronger effect = lower value 0.766 | locus YBR231C, strain swc5, stronger effect = lower value 0.819 | locus YCL029C, strain bik1, stronger effect = lower value 0.816 | locus YDL035C, strain GPR1, stronger effect = lower value 0.158 | locus YDL074C, strain BRE1, stronger effect = lower value 0.286 | locus YDL101C, strain DUN1, stronger effect = lower value 0.194 | locus YDL192W, strain arf1, stronger effect = lower value 0.747 | locus YDR069C, strain doa4, stronger effect = lower value 0.71 | locus YDR101C, strain arx1, stronger effect = lower value 0.91 | locus YDR137W, strain rgp1, stronger effect = lower value 0.844 | locus YDR150W, strain NUM1, stronger effect = lower value 0.651 | locus YDR162C, strain NBP2, stronger effect = lower value 0.0937 | locus YDR318W, strain mcm21, stronger effect = lower value 0.828 | locus YDR334W, strain swr1, stronger effect = lower value 0.873 | locus YDR388W, stronger effect = lower value 0.888 | locus YDR502C, strain sam2, stronger effect = lower value 0.645 | locus YEL061C, strain CIN8, stronger effect = lower value 0.417 | locus YER111C, strain swi4, stronger effect = lower value 0.885 | locus YER167W, strain BCK2, stronger effect = lower value 0.585 | locus YFR010W, strain ubp6, stronger effect = lower value 0.862 | locus YGL086W, strain mad1, stronger effect = lower value 0.795 | locus YGL173C, strain kem1, stronger effect = lower value 0.81 | locus YGL248W, strain PDE1, stronger effect = lower value 0.345 | locus YGL253W, strain hxk2, stronger effect = lower value 0.887 | locus YGR078C, strain PAC10, stronger effect = lower value 0.704 | locus YGR135W, strain pre9, stronger effect = lower value 0.67 | locus YGR229C, strain SMI1, stronger effect = lower value 0.0876 | locus YGR252W, strain gcn5, stronger effect = lower value 0.56 | locus YHR013C, strain ard1, stronger effect = lower value 0.805 | locus YHR027C, strain rpn1, stronger effect = lower value 0.812 | locus YHR030C, strain SLT2, stronger effect = lower value 0.59 | locus YHR079C, strain IRE1 (second series), stronger effect = lower value 0.864 | locus YHR129C, strain ARP1, stronger effect = lower value 0.536 | locus YHR142W, strain chs7, stronger effect = lower value 0.841 | locus YHR200W, strain rpn10, stronger effect = lower value 0.794 | locus YIL066C, strain RNR3, stronger effect = lower value 0.0947 | locus YIL073C, strain SPO22, stronger effect = lower value 0.159 | locus YJL095W, strain BCK1, stronger effect = lower value 0.154 | locus YJL134W, strain LCB3, stronger effect = lower value 0.732 | locus YJL164C, strain tpk1, stronger effect = lower value 0.868 | locus YJL166W, strain qcr8, stronger effect = lower value 0.883 | locus YJL187C, strain SWE1 (second series), stronger effect = lower value 0.0967 | locus YJR043C, strain POL32, stronger effect = lower value 0.203 | locus YJR075W, strain HOC1, stronger effect = lower value 0.58 | locus YKL190W, strain CNB1, stronger effect = lower value 0.126 | locus YKR001C, strain vps1, stronger effect = lower value 0.688 | locus YLR039C, strain RIC1, stronger effect = lower value 0.17 | locus YLR058C, strain SHM2, stronger effect = lower value 0.183 | locus YLR262C, strain YPT6 (second series), stronger effect = lower value 0.811 | locus YLR262C, strain YPT6, stronger effect = lower value 0.342 | locus YLR268W, strain sec22, stronger effect = lower value 0.609 | locus YLR330W, strain CHS5, stronger effect = lower value 0.708 | locus YLR342W, strain FKS1 (second series), stronger effect = lower value 0.263 | locus YLR357W, strain rsc2, stronger effect = lower value 0.744 | locus YLR371W, strain rom2, stronger effect = lower value 0.711 | locus YLR418C, strain cdc73, stronger effect = lower value 0.356 | locus YML016C, strain PPZ1, stronger effect = lower value 0.0879 | locus YML032C, strain rad52, stronger effect = lower value 0.879 | locus YMR058W, strain fet3, stronger effect = lower value 0.252 | locus YMR223W, strain ubp8, stronger effect = lower value 0.761 | locus YMR231W, strain pep5, stronger effect = lower value 0.866 | locus YMR307W, strain GAS1, stronger effect = lower value 0.339 | locus YNL067W, strain RPL9B, stronger effect = lower value 0.486 | locus YNL128W, strain TEP1, stronger effect = lower value 0.145 | locus YNL153C, strain GIM3, stronger effect = lower value 0.417 | locus YNL209W, strain ssb2, stronger effect = lower value 0.749 | locus YNL233W, strain BNI4, stronger effect = lower value 0.621 | locus YNR052C, strain pop2, stronger effect = lower value 0.648 | locus YOL006C, strain TOP1, stronger effect = lower value 0.139 | locus YOL147C, strain pex11, stronger effect = lower value 0.865 | locus YOR061W, strain CKA2, stronger effect = lower value 0.383 | locus YOR069W, strain VPS5, stronger effect = lower value 0.485 | locus YOR106W, strain vam3, stronger effect = lower value 0.657 | locus YOR136W, strain idh2, stronger effect = lower value 0.906 | locus YOR144C, strain elg1, stronger effect = lower value 0.915 | locus YOR184W, strain ser1, stronger effect = lower value 0.578 | locus YOR270C, strain vph1, stronger effect = lower value 0.638 | locus YOR290C, strain snf2, stronger effect = lower value 0.827 | locus YPL051W, strain arl3, stronger effect = lower value 0.827 | locus YPL241C, strain CIN2, stronger effect = lower value 0.636 | locus YPR167C, strain met16, stronger effect = lower value 0.878 | strain wtn01, stronger effect = lower value 0.667
